Experimental findings from PubChem BioAssay (NCI) are described below.

The panel holds about 79,000 compounds, 15% with a hit somewhere; the sample as a whole holds those more often. Values without a mark were called inactive. Activity calls are given as the source filed them. Rule as the data show it: active = growth inhibition above about 70%; inactive = the rest.

A short description of test [1]: NCI Yeast Anticancer Drug Screen. Data for the rad50 strain (AID 155).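 Also: 0% = growth of vehicle-only cultures of the same strain.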 The conditions noted are these: S. cerevisiae rad50 strain growth inhibition, hits give high values. The essentials:
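Genetically altered yeast (DNA repair pathway); compound treatment; growth inhibition vs vehicle ctrl.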

The nature of test [2]: NCI Yeast Anticancer Drug Screen. Data for the mec2-1 strain (AID 157). The conditions noted are these: S. cerevisiae mec2-1 strain, hits give high values. Summed up: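 Each compound was tested on mec2-1 yeast, a strain altered in DNA damage repair or cell cycle control. Growth inhibition is reported relative to vehicle.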
A short description of test [3]: NCI Yeast Anticancer Drug Screen. Data for the sgs1 mgt1 strain (AID 161).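 Also: 0% = growth of cultures given vehicle only.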 Conditions: S. cerevisiae sgs1 mgt1 strain, hits give high values. The essentials:
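Test agents were incubated with a DNA-repair-mutant yeast strain. Growth was then read and compared against vehicle-treated controls.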

Test [4] can be described thus: NCI Yeast Anticancer Drug Screen. Data for the cln2 rad14 strain (AID 165).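 Also: 0% = growth equal to vehicle treated cultures.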 Conditions: S. cerevisiae cln2 rad14 strain, hits give high values. Summed up:
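Test compounds were added to cln2 rad14 yeast cultures; inhibition of growth was then determined by comparison with vehicle treatment.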

Test [5] in a line: NCI Yeast Anticancer Drug Screen. Data for the bub3 strain (AID 167). Conditions: S. cerevisiae bub3 mutant strain, hits give high values. Summed up:
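Yeast carrying a defined mutation is treated with each compound, and growth is compared with that of vehicle-exposed cells to give inhibition.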

Test [6] can be described thus: NCI Yeast Anticancer Drug Screen. Data for the mlh1 rad18 strain (AID 175). Conditions: S. cerevisiae mlh1 rad18 strain growth inhibition, hits give high values. The essentials: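 Inhibition values reflect reduced growth of mutant yeast versus vehicle-treated controls following compound exposure; the mutations affect DNA damage repair.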
[7] abbreviates: at 5.0 µM (retest, dose inferred, filed as 0.5).
[8] abbreviates: at 50.0 µM (retest, dose inferred, filed as 5.0).

Take `Oc1cc(Br)cc2cc(Cl)cnc12`: the growth inhibition is 99% (active) in test [1] (setting [7]); 89% (active) in test [1] (setting [8]); 84.5% (active) in test [1] (at 50.0 µM); 97% (active) in test [2] (setting [7]); 87% (active) in test [2] (setting [8]); 84.5% (active) in test [2] (at 50.0 µM). Besides, the growth inhibition is 98% (active) in test [3] (setting [7]); 93% (active) in test [3] (setting [8]); 79.8% (active) in test [3] (at 50.0 µM); 98% (active) in test [4] (setting [7]); 88% (active) in test [4] (setting [8]); 80% (active) in test [4] (at 50.0 µM). Further, the growth inhibition in test [5] (setting [7]) is 98% (active); in test [5] (setting [8]) it was 86% (active); in test [5] (at 50.0 µM) it was 83.1% (active); in test [6] (setting [7]), 98% (active); in test [6] (setting [8]) it was 81% (active); in test [6] (at 50.0 µM), 75.5% (active).
For the molecule `CCCc1cc(=O)oc2c3c(c4c(c12)OC(C)(C)CC4)O[C@H](C)[C@H](C)C3=O`, the growth inhibition was -7% in test [1] (setting [7]); 99% (active) in test [1] (setting [8]); 88.5% (active) in test [1] (at 50.0 µM); -18% in test [2] (setting [7]); 99% (active) in test [2] (setting [8]); 91.6% (active) in test [2] (at 50.0 µM). Besides, the growth inhibition in test [3] (setting [7]) was -12%; in test [3] (setting [8]), 99% (active); in test [3] (at 50.0 µM) it was 88.2% (active); in test [4] (setting [7]), -6%; in test [4] (setting [8]), 98% (active); in test [4] (at 50.0 µM), 90.3% (active). The growth inhibition in test [5] (setting [7]) was -18%; in test [5] (setting [8]) it was 99% (active); in test [5] (at 50.0 µM), 91.1% (active); in test [6] (setting [7]), -5%; in test [6] (setting [8]), 99% (active); in test [6] (at 50.0 µM), 84.7% (active).
Regarding `CN(C)C1=NC(N(C)C)=C2C=CC=C12`, the growth inhibition in test [1] (setting [7]) is -3%; in test [1] (setting [8]), 49%; in test [1] (at 50.0 µM), 66.2%; in test [2] (setting [7]) it was -2%; in test [2] (setting [8]) it was 51%; in test [2] (at 50.0 µM) it was 43.8%. Besides, the growth inhibition was -4% in test [3] (setting [7]); 34% in test [3] (setting [8]); 33.4% in test [3] (at 50.0 µM); -3% in test [4] (setting [7]); 40% in test [4] (setting [8]); 72.5% (active) in test [4] (at 50.0 µM). Further, the growth inhibition is 2% in test [5] (setting [7]); 73% (active) in test [5] (setting [8]); 82.2% (active) in test [5] (at 50.0 µM); -6% in test [6] (setting [7]); 71% (active) in test [6] (setting [8]); 86.8% (active) in test [6] (at 50.0 µM).
Consider `COC(=O)C1(NC(=O)C(CC(=O)OCc2ccccc2)NC(=O)OCc2ccccc2)CCCCCC1` (configuration not stated), for which the growth inhibition in test [1] (setting [7]) is 3%; in test [1] (setting [8]), 30%; in test [1] (at 50.0 µM), 63%; in test [2] (setting [7]), -1%; in test [2] (setting [8]) it was 41%; in test [2] (at 50.0 µM), 8.9%. For the same molecule, the growth inhibition in test [3] (setting [7]) is -12%; in test [3] (setting [8]) it was 25%; in test [3] (at 50.0 µM), 50.3%; in test [4] (setting [7]), -2%; in test [4] (setting [8]) it was 47%; in test [4] (at 50.0 µM) it was 71.5% (active). In addition, the growth inhibition in test [5] (setting [7]) was -22%; in test [5] (setting [8]) it was 66%; in test [5] (at 50.0 µM), 56.8%; in test [6] (setting [7]) it was -3%; in test [6] (setting [8]), 64%; in test [6] (at 50.0 µM), 59.1%.
For the molecule `CC[C@H]1CN2CCc3cc(OC)c(OC)cc3[C@@H]2C[C@@H]1C[C@H]1NCCc2cc(OC)c(OC)cc21`, the growth inhibition in test [1] (setting [7]) is 0%; in test [1] (setting [8]), 12%; in test [1] (at 50.0 µM), -7.4%; in test [2] (setting [7]) it was -10%; in test [2] (setting [8]), -2%; in test [2] (at 50.0 µM) it was -4.65%. In addition, the growth inhibition in test [3] (setting [7]) was 1%; in test [3] (setting [8]), 3%; in test [3] (at 50.0 µM) it was 4%; in test [4] (setting [7]) it was 1%; in test [4] (setting [8]), 17%; in test [4] (at 50.0 µM), 7.5%. In addition, the growth inhibition in test [5] (setting [7]) is 3%; in test [5] (setting [8]) it was 0%; in test [5] (at 50.0 µM), 2.55%; in test [6] (setting [7]) it was 1%; in test [6] (setting [8]), 3%; in test [6] (at 50.0 µM), 8.25%.
As to `CC1SC2=NC3=C(c4ccccc4C3=O)C(c3ccc(Cl)cc3)N2C1=O` (configuration not stated), the growth inhibition in test [1] (setting [7]) was -3%; in test [1] (setting [8]), 75% (active); in test [1] (at 50.0 µM), 58.7%; in test [2] (setting [7]), -28%; in test [2] (setting [8]), 81% (active); in test [2] (at 50.0 µM) it was 33.8%. Moreover, the growth inhibition in test [3] (setting [7]) is -6%; in test [3] (setting [8]), 69%; in test [3] (at 50.0 µM) it was 73.2% (active); in test [4] (setting [7]) it was 14%; in test [4] (setting [8]), 84% (active); in test [4] (at 50.0 µM) it was 56.3%. Besides, the growth inhibition was -3% in test [5] (setting [7]); 88% (active) in test [5] (setting [8]); 51.8% in test [5] (at 50.0 µM); -17% in test [6] (setting [7]); 91% (active) in test [6] (setting [8]); 53.4% in test [6] (at 50.0 µM).
`CCOC(=O)C12CCSC1C1(C#N)C(C#N)=CC2(N=P(c2ccccc2)(c2ccccc2)c2ccccc2)n2c(=O)n(-c3ccccc3)c(=O)n21` (configuration not stated): the growth inhibition in test [1] (setting [7]) is 45%; in test [1] (setting [8]), 29%; in test [1] (at 50.0 µM), 68%; in test [2] (setting [7]), 93% (active); in test [2] (setting [8]) it was 18%; in test [2] (at 50.0 µM) it was 39.9%. For the same molecule, the growth inhibition in test [3] (setting [7]) is 28%; in test [3] (setting [8]), 8%; in test [3] (at 50.0 µM), 59.9%; in test [4] (setting [7]), 32%; in test [4] (setting [8]), 34%; in test [4] (at 50.0 µM) it was 58.5%. Further, the growth inhibition is 96% (active) in test [5] (setting [7]); 46% in test [5] (setting [8]); 88.5% (active) in test [5] (at 50.0 µM); 46% in test [6] (setting [7]); 31% in test [6] (setting [8]); 53.9% in test [6] (at 50.0 µM).
Take `Nc1cccc2cccnc12`: the growth inhibition in test [1] (setting [7]) was 31%; in test [1] (setting [8]), 72% (active); in test [1] (at 50.0 µM), 89.3% (active); in test [2] (setting [7]), 8%; in test [2] (setting [8]) it was 14%; in test [2] (at 50.0 µM), 27%. Moreover, the growth inhibition in test [3] (setting [7]) is 18%; in test [3] (setting [8]) it was 48%; in test [3] (at 50.0 µM) it was 78.4% (active); in test [4] (setting [7]), 4%; in test [4] (setting [8]), 6%; in test [4] (at 50.0 µM), 18.4%. The growth inhibition in test [5] (setting [7]) is -3%; in test [5] (setting [8]) it was -4%; in test [5] (at 50.0 µM), 12.6%; in test [6] (setting [7]), 29%; in test [6] (setting [8]), 66%; in test [6] (at 50.0 µM), 91% (active).
Consider `CC(C)N(C(=O)C12C3C4C1C1C2C3C41I)C(C)C` (configuration not stated), for which the growth inhibition was 16% in test [1] (setting [7]); -6% in test [1] (setting [8]); 57.5% in test [1] (at 50.0 µM); -28% in test [2] (setting [7]); 19% in test [2] (setting [8]); 67.4% in test [2] (at 50.0 µM). Besides, the growth inhibition is 44% in test [3] (setting [7]); 27% in test [3] (setting [8]); 68.5% in test [3] (at 50.0 µM); 3% in test [4] (setting [7]); 28% in test [4] (setting [8]); 42.7% in test [4] (at 50.0 µM). For the same molecule, the growth inhibition in test [5] (setting [7]) is -38%; in test [5] (setting [8]), -11%; in test [5] (at 50.0 µM), 61%; in test [6] (setting [7]), -34%; in test [6] (setting [8]), 20%; in test [6] (at 50.0 µM), 73.5% (active).
